Growth data for seven molecules are collected here from PubChem BioAssay (NCI).

Among the test systems are SR leukemia; RPMI-8226 leukemia; OVCAR-8 ovarian; OVCAR-5 ovarian; OVCAR-4 ovarian; SK-OV-3 ovarian; IGROV1 ovarian; OVCAR-3 ovarian; HS 578T breast; NCI/ADR-RES ovarian; T-47D breast; BT-549 breast; MDA-MB-435 melanoma; SW-620 colon; MCF7 breast; HCT-116 colon; HCC-2998 colon; KM12 colon.
What all share (assay): NCI-60 one-dose screen, 48 h (100 = growth as untreated, 0 = no growth, -100 = all killed)
Settings in all cases: 10 µM unless noted

Compounds without any hit were thinned out: in the full panel of roughly 83,000, 20% have a hit.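 Values shown are percent growth following 48 h exposure of cells in 96-well plates to a single concentration of compound; below 10 was considered active.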 Unmarked numbers belong to inactive results. Activity calls are given as the source filed them.

On to `COc1c(B(O)O)cc(F)cc1-c1nc2ccc3[nH]ncc3c2c2c1COCC2`, for which the growth with SR leukemia is 43.4%; with RPMI-8226 leukemia, 31.5%; in the assay with OVCAR-8 ovarian, 51.5%; with OVCAR-5 ovarian it was 90.3%; in the assay on OVCAR-4 ovarian it was 102%; with SK-OV-3 ovarian, 82.8%. Also, the growth in the assay with IGROV1 ovarian is 57.8%; with OVCAR-3 ovarian, 64.1%; in the assay with HS 578T breast it was 9.63% (active); in the assay on NCI/ADR-RES ovarian, 93.9%; in the assay with T-47D breast, 62.6%; in the assay on BT-549 breast, -7.9% (active). Further, the growth in the assay with MDA-MB-435 melanoma is 87.1%; with SW-620 colon, 34.3%; in the assay on MCF7 breast, 44.7%; in the assay with HCT-116 colon, 19.8%; with HCC-2998 colon, 80.3%; in the assay on KM12 colon, 70.2%.
`O=C(Nc1nc2ccc([N+](=O)[O-])cc2s1)Nc1ccc(Cl)cc1Cl`: the growth in the assay with SR leukemia is 47.6%; with RPMI-8226 leukemia it was 23.5%; with OVCAR-8 ovarian it was 48.4%; in the assay with OVCAR-5 ovarian, 84.6%; in the assay on OVCAR-4 ovarian it was 54.6%; with SK-OV-3 ovarian it was 4.05% (active). For the same molecule, the growth in the assay on IGROV1 ovarian was 60.7%; in the assay with OVCAR-3 ovarian, 65.4%; in the assay with HS 578T breast, 46.4%; in the assay on NCI/ADR-RES ovarian, 26.6%; with T-47D breast it was 20.7%; in the assay with BT-549 breast, 65.3%. The growth was 60.3% with MDA-MB-435 melanoma; 75.9% in the assay with SW-620 colon; 36% in the assay with MCF7 breast; 22.5% in the assay on HCT-116 colon; 69.4% in the assay with HCC-2998 colon; 60.2% with KM12 colon.
As to `N#CC1=C(c2ccco2)Nc2c(c(-c3ccccc3)nn2-c2ccccc2)C12C(=O)Nc1ccc(Br)cc12` (stereo unspecified), the growth is 31.9% with SR leukemia; 47.8% with RPMI-8226 leukemia; 25% in the assay on OVCAR-8 ovarian; 74.9% in the assay with OVCAR-5 ovarian; 41.6% in the assay on OVCAR-4 ovarian; 80% with SK-OV-3 ovarian. Also, the growth with IGROV1 ovarian was 67%; in the assay on OVCAR-3 ovarian, 42.5%; in the assay on HS 578T breast it was 6.01% (active); in the assay on NCI/ADR-RES ovarian, 29.9%; in the assay on T-47D breast, 48.5%; in the assay with BT-549 breast, 70.4%. For the same molecule, the growth with MDA-MB-435 melanoma was 59.8%; with SW-620 colon it was 46.3%; with MCF7 breast it was 39.8%; in the assay on HCT-116 colon it was 5.08% (active); in the assay with HCC-2998 colon it was 91.8%; in the assay with KM12 colon, 66.4%.
On to `CN(C)c1nc(NCCNS(=O)(=O)c2ccc(C(=O)/C=C/c3ccc(Cl)cc3)cc2)nc(N2CCOCC2)n1`, for which the growth was -12.8% (active) with SR leukemia; -22.8% (active) with RPMI-8226 leukemia; 12.8% in the assay with OVCAR-8 ovarian; 55.4% with OVCAR-5 ovarian; 60% with OVCAR-4 ovarian; 73.9% in the assay with SK-OV-3 ovarian. In addition, the growth in the assay with IGROV1 ovarian is -71.2% (active); in the assay on OVCAR-3 ovarian it was -9.86% (active); in the assay on HS 578T breast, 62%; with NCI/ADR-RES ovarian it was 25.5%; in the assay with T-47D breast it was 10.3%; in the assay with BT-549 breast, 12.8%. Also, the growth is -53.6% (active) with MDA-MB-435 melanoma; -66.9% (active) in the assay with SW-620 colon; -67% (active) in the assay on MCF7 breast; -95.5% (active) in the assay with HCT-116 colon; -94.4% (active) with HCC-2998 colon; -76.9% (active) in the assay on KM12 colon.
For `C[C@@H]1CN(c2ccc3ncc(C#Cc4cncc(C(=O)Nc5ccc(CN6CCN(C)CC6)c(C(F)(F)F)c5)c4)n3n2)C[C@@H](C)O1`, the growth in the assay with SR leukemia was -27.6% (active); with RPMI-8226 leukemia, -65% (active); with OVCAR-8 ovarian, -71.8% (active); with OVCAR-5 ovarian, -54.2% (active); in the assay on OVCAR-4 ovarian, -61.5% (active); with SK-OV-3 ovarian, -80.1% (active). In addition, the growth in the assay on IGROV1 ovarian was -56.3% (active); with OVCAR-3 ovarian, -60.6% (active); in the assay with HS 578T breast it was -49.2% (active); with NCI/ADR-RES ovarian it was -85.1% (active); in the assay on T-47D breast, -62.6% (active); in the assay with BT-549 breast it was -75.4% (active). Besides, the growth in the assay with MDA-MB-435 melanoma is -96.4% (active); in the assay on SW-620 colon, -84.2% (active); in the assay with MCF7 breast it was -93.1% (active); in the assay with HCT-116 colon, -23.5% (active); in the assay with HCC-2998 colon, -97% (active); in the assay on KM12 colon, -66.6% (active).
For `Cc1ccccc1Nc1nnc(-c2c[nH]c3ccccc23)o1`, the growth in the assay on SR leukemia is 15.5%; in the assay with RPMI-8226 leukemia, 7.25% (active); in the assay on OVCAR-8 ovarian, 18.9%; in the assay on OVCAR-5 ovarian, 33.4%; in the assay on OVCAR-4 ovarian it was 79.9%; in the assay on SK-OV-3 ovarian, 17.6%. In addition, the growth was 20.8% with IGROV1 ovarian; 7.3% (active) in the assay with OVCAR-3 ovarian; -2.08% (active) in the assay on HS 578T breast; -20.2% (active) in the assay on NCI/ADR-RES ovarian; 39.7% in the assay on T-47D breast; 17.7% in the assay on BT-549 breast. The growth in the assay with MDA-MB-435 melanoma is -47.2% (active); in the assay on SW-620 colon, 19.6%; in the assay on MCF7 breast, 21.8%; in the assay on HCT-116 colon it was 19.3%; in the assay with HCC-2998 colon it was 11.3%; in the assay with KM12 colon, 25%.
For `CCOc1ccccc1[C@H]1C(C(=O)c2ccc(Cl)cc2)C2(N[C@@H]1c1ccccc1)C(=O)Nc1ccc(Cl)cc12` (stereo partly specified), the growth in the assay with SR leukemia is -28.3% (active); with RPMI-8226 leukemia it was 21.1%; in the assay with OVCAR-8 ovarian, 45%; in the assay on OVCAR-5 ovarian, 46.2%; in the assay with OVCAR-4 ovarian it was 22.5%; with SK-OV-3 ovarian, 42.8%. The growth in the assay with IGROV1 ovarian is 22.2%; in the assay with OVCAR-3 ovarian it was 27%; in the assay with HS 578T breast, 49%; in the assay on NCI/ADR-RES ovarian, 12.6%; with T-47D breast, 19.9%; with BT-549 breast, 9.4% (active). The growth is 24.1% in the assay with MDA-MB-435 melanoma; 38.1% in the assay on SW-620 colon; 5.27% (active) in the assay with MCF7 breast; 11.1% in the assay with HCT-116 colon; 20.4% with HCC-2998 colon; 24.2% with KM12 colon.
